Source: the supplement of paper PMC10849652
The full data set covers some 7,900 targets. This sample favours those with a hit. About 0.6% of all pairs of compound and target were hits. Values without a mark were called inactive.

compound: CC1=NC(=CC=C1)C2=C(N=C(N2)C(C)(C)C)C3=CC4=NC=CN=C4C=C3; assay: log2 fold change, soluble protein after heating vs DMSO (PISA); higher = thermal stabilisation; K562 cells, 10 uM, 30 min; active = over 0.2 and 3.5 SD of the protein, either way, in both replicates (recomputed)
Summary of the method: (§1)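 K562 cells at 2×10^6 cells/mL were treated with 10 μM compound for 30 min. Aliquots were heated for 3 min across 48°C-58°C, pooled, and extracted in PBS with 0.5% NP-40 at 4°C; soluble protein was the supernatant after 21,000xg for 90 min. Soluble protein was quantified by TMTpro 16plex LC-MS/MS with channel sums equalised, and reported as log2 fold change in thermal stability against DMSO controls, with values from duplicates.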

Chain of UniProt O00560 (O00560 whole entry, looked up): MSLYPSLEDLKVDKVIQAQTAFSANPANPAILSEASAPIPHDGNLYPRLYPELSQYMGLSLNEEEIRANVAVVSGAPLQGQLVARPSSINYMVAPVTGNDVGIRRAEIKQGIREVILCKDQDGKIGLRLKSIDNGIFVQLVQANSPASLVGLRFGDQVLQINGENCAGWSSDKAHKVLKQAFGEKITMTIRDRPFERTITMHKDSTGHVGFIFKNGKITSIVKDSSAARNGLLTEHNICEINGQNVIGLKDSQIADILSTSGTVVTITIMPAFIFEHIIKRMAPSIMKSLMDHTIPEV
Chain of UniProt P61586 (P61586 whole entry, looked up): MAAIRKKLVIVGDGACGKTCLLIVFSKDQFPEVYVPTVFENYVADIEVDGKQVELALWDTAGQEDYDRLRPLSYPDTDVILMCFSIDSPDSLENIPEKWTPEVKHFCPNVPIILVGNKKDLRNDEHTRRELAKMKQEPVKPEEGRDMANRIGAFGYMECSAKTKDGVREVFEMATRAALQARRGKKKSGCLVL
Chain of UniProt Q8WWV3 (Q8WWV3 whole entry, looked up): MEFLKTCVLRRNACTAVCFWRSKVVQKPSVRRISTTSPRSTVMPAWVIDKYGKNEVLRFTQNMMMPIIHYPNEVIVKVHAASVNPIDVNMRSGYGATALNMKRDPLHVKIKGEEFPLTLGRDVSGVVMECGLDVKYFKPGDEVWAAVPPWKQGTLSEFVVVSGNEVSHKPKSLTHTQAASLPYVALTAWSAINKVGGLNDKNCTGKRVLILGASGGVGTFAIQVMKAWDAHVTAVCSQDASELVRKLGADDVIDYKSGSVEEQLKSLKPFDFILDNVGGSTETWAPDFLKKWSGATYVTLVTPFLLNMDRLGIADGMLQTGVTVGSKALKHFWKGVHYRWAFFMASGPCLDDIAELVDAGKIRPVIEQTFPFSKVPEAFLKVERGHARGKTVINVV
Chain of UniProt Q96T23 (Q96T23 whole entry, looked up): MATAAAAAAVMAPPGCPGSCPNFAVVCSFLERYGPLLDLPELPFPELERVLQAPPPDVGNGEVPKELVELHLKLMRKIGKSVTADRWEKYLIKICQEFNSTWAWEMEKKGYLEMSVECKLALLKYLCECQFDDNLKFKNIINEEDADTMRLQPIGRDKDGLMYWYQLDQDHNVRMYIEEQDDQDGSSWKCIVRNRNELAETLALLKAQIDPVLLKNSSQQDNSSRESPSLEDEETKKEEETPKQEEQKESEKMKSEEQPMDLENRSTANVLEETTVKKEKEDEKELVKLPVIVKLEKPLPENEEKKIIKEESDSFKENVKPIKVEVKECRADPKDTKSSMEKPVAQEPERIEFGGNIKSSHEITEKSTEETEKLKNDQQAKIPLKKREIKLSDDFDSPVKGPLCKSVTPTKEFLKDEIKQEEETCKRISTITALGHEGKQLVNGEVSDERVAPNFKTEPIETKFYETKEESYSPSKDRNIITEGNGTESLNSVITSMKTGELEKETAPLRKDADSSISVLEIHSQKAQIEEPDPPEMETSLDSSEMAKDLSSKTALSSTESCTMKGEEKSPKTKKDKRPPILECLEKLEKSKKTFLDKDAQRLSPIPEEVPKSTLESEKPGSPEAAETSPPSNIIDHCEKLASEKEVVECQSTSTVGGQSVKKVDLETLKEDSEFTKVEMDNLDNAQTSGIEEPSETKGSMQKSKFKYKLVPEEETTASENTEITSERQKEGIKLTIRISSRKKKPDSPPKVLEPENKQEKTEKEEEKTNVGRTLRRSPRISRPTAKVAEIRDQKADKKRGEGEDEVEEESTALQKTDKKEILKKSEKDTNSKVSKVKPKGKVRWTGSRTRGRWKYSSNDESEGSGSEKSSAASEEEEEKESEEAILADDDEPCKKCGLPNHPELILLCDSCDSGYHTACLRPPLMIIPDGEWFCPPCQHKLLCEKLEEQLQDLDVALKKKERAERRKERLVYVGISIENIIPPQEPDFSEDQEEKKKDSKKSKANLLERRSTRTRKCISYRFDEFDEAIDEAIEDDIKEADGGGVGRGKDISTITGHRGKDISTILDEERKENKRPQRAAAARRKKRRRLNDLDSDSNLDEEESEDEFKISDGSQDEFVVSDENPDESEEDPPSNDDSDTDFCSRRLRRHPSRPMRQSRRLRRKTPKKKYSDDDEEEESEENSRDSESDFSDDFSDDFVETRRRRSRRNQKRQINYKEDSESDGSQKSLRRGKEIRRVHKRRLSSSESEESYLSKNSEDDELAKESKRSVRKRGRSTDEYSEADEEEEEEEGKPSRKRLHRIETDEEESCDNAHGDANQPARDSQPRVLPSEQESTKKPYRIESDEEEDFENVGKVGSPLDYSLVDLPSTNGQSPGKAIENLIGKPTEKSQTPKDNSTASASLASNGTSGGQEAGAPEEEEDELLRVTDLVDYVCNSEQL
Chain of UniProt O95470 (O95470 whole entry, looked up): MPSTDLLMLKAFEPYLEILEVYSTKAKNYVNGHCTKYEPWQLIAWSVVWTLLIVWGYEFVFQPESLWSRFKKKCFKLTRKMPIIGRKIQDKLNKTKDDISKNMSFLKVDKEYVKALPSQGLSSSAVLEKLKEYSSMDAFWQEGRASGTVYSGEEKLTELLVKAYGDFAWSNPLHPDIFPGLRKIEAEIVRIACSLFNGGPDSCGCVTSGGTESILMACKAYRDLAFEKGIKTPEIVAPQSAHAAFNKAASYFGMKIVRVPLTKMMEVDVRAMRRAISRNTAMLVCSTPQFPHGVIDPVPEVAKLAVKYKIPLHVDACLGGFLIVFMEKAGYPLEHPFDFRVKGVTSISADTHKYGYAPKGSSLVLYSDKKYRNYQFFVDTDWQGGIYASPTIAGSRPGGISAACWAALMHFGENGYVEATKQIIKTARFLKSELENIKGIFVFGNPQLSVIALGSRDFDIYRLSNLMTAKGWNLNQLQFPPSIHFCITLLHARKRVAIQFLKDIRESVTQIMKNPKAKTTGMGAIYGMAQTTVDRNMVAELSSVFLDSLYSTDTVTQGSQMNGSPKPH
Chain of UniProt Q9BXP2 (Q9BXP2 whole entry, looked up): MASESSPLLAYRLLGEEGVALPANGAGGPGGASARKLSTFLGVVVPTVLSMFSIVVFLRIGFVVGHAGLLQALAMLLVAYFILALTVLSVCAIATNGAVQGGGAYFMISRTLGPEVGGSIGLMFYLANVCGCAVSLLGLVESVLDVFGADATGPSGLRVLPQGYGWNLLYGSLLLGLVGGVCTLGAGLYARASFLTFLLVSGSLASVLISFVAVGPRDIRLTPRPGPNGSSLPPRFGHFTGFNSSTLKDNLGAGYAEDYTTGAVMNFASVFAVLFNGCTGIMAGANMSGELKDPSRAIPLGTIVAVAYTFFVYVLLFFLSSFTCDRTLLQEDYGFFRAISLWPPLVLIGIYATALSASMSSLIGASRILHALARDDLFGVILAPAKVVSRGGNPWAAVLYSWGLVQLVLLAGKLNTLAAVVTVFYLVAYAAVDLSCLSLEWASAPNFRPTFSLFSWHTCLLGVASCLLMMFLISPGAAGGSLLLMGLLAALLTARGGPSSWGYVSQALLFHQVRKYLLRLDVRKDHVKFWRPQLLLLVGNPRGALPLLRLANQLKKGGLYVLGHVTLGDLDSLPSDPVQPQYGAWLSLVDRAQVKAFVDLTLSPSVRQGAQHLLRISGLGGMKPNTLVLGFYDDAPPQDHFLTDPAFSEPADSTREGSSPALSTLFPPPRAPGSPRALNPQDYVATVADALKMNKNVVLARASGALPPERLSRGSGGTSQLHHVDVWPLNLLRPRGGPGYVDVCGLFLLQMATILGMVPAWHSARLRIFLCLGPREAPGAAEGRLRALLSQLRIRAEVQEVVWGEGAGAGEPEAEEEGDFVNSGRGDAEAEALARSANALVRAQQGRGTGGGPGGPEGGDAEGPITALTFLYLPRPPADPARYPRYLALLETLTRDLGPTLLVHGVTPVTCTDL
Chain of UniProt Q06609 (Q06609 whole entry, looked up): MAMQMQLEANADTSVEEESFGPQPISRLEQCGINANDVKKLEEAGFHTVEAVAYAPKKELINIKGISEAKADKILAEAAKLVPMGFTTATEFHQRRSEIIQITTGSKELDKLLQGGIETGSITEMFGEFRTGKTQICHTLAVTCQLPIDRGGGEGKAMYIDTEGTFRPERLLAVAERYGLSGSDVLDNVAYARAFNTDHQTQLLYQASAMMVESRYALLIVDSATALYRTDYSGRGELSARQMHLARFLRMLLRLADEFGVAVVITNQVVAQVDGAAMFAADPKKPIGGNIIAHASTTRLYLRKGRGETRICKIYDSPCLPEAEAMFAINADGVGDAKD
Chain of UniProt Q9NR46 (Q9NR46 whole entry, looked up): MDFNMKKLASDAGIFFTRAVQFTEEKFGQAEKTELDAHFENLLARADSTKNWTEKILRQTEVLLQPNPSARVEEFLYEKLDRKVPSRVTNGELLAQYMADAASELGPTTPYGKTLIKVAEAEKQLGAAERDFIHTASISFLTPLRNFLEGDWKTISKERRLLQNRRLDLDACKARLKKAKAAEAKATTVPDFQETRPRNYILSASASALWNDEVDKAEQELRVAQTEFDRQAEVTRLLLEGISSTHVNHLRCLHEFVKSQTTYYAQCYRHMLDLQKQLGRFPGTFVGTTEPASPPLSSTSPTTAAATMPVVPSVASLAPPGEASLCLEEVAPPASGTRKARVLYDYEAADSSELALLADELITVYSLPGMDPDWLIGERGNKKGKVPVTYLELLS
Chain of UniProt Q8WXD2 (Q8WXD2 whole entry, looked up): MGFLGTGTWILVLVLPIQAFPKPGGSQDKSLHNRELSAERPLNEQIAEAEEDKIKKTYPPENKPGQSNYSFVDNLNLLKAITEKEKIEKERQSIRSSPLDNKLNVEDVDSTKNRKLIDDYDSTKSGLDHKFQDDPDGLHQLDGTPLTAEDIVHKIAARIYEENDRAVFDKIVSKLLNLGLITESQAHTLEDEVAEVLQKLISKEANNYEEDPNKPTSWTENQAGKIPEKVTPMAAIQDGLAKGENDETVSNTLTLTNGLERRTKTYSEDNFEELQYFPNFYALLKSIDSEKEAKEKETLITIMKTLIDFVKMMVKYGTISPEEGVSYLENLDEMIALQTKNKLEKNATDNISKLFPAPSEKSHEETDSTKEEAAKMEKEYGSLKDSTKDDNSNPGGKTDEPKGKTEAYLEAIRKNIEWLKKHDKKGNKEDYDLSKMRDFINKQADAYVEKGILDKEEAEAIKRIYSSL

| Target | log2 fold change |
| --- | --- |
| ROCK2 (UniProt O75116) | 0.02 |
| SCCPDH (UniProt Q8NBX0) | 0.037 |
| RB1 (UniProt P06400) | 0.003 |
| RAB3IL1 (UniProt Q8TBN0) | 0.02 |
| SDCBP (UniProt O00560) | 0.025 |
| RTN4IP1 (UniProt Q8WWV3) | 0.119 |
| SGPL1 (UniProt O95470) | -0.054 |
| RPS14 (UniProt P62263) | -0.004 |
| RAD51 (UniProt Q06609) | -0.052 |
| SH3GLB2 (UniProt Q9NR46) | 0.033 |
| RPS5 (UniProt P46782) | -0.038 |
| RAD50 isoform 2 (UniProt Q92878) | 0.009 |
| RPS13 (UniProt P62277) | -0.057 |
| RHOA (UniProt P61586) | 0.061 |
| SLC12A9 (UniProt Q9BXP2) | 0.005 |
| SCG3 (UniProt Q8WXD2) | -0.05 |
| RSF1 (UniProt Q96T23) | 0.217 |

| Target | log2 fold change |
| --- | --- |
| RPS3 (UniProt P23396) | -0.042 |
| RPS6KA1 isoform 2 (UniProt Q15418) | 0.078 |
| RRAGC (UniProt Q9HB90) | 0.008 |
| SERINC3 (UniProt Q13530) | 0.054 |
| RBM25 (UniProt P49756) | -0.074 |
| SKP1 (UniProt P63208) | 0.017 |
| RARS (UniProt P54136) | -0.048 |
| RDH11 (UniProt Q8TC12) | -0.016 |
| RPS15 (UniProt P62841) | 0.005 |
| RPS18 (UniProt P62269) | -0.061 |
| RETSAT (UniProt Q6NUM9) | -0.037 |
| RMC1 (UniProt Q96DM3) | 0.024 |
| SAAL1 (UniProt Q96ER3) | 0.009 |
| RPA1 (UniProt P27694) | 0.05 |
| RAC1 (UniProt P63000) | 0.241 |
| SDHC (UniProt Q99643) | 0.023 |
| SERPINA7 (UniProt P05543) | -0.021 |

compound: CCCCN(Cc1ccc(C(=O)NO)cc1)C(=O)Nc1ccccc1 [Nexturastat A]; assay: as above
Summary of the method: as §1

| Target | log2 fold change |
| --- | --- |
| ROCK2 (UniProt O75116) | -0.004 |
| SCCPDH (UniProt Q8NBX0) | -0.232 |
| RB1 (UniProt P06400) | -0.1 |
| RAB3IL1 (UniProt Q8TBN0) | -0.124 |
| SDCBP (UniProt O00560) | 0.001 |
| RTN4IP1 (UniProt Q8WWV3) | -0.061 |
| SGPL1 (UniProt O95470) | 0.031 |
| RPS14 (UniProt P62263) | 0.102 |
| RAD51 (UniProt Q06609) | 0.001 |
| SH3GLB2 (UniProt Q9NR46) | -0.064 |
| RPS5 (UniProt P46782) | 0.126 |
| RAD50 isoform 2 (UniProt Q92878) | -0.005 |
| RPS13 (UniProt P62277) | 0.119 |
| RHOA (UniProt P61586) | 0.039 |
| SLC12A9 (UniProt Q9BXP2) | -0.008 |
| SCG3 (UniProt Q8WXD2) | -0.071 |
| RSF1 (UniProt Q96T23) | -0.091 |
